The full data set covers some 7,900 targets. This sample favours those with a hit. About 0.6% of all pairs of compound and target were hits.
Compound: Cc1cccc(CC(=O)N2CCc3c2ccc(-c2cn(C)c4ncnc(N)c24)c3F)n1
Experiment: log2 fold change, soluble protein after heating vs DMSO (PISA); higher = thermal stabilisation; K562 cells, 10 uM, 30 min; active = over 0.2 and 3.5 SD of the protein, either way, in both replicates (recomputed)
Procedure, shortened: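 Soluble protein was defined as the supernatant after 21,000xg for 90 min. It came from K562 cells at 2×10^6 cells/mL given 10 μM compound for 30 min, heated in aliquots for 3 min across 48°C-58°C, pooled, and extracted in PBS with 0.5% NP-40 at 4°C, and was quantified by TMTpro 16plex LC-MS/MS with equalised channel sums. Thermal stability against control samples, from duplicates, is reported as log2 fold change.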

UniProt Q9Y2U8, sequence (Q9Y2U8 whole entry, looked up): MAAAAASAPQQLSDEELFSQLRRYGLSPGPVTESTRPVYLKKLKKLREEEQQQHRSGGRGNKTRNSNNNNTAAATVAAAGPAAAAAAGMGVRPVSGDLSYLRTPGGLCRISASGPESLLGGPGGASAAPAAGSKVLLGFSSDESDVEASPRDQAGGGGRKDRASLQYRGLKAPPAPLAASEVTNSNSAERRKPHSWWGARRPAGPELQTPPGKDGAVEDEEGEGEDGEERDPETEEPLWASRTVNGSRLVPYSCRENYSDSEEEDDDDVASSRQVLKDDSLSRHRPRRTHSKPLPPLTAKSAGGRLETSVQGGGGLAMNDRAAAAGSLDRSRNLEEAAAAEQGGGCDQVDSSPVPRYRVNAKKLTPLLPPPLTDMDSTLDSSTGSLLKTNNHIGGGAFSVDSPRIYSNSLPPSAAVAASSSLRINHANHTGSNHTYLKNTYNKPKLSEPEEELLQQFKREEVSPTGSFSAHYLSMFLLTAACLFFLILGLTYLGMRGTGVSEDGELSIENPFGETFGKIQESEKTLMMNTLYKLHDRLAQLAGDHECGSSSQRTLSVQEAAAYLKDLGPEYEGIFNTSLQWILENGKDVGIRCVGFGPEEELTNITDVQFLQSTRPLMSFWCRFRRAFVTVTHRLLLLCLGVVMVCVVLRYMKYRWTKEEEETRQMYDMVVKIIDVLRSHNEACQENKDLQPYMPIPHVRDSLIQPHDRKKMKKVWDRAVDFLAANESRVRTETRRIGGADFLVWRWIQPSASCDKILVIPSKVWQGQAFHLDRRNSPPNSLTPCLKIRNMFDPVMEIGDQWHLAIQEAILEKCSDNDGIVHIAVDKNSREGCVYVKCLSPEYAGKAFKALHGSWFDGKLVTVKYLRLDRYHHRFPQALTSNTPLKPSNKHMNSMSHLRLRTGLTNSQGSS
UniProt Q16891, sequence (Q16891 whole entry, looked up): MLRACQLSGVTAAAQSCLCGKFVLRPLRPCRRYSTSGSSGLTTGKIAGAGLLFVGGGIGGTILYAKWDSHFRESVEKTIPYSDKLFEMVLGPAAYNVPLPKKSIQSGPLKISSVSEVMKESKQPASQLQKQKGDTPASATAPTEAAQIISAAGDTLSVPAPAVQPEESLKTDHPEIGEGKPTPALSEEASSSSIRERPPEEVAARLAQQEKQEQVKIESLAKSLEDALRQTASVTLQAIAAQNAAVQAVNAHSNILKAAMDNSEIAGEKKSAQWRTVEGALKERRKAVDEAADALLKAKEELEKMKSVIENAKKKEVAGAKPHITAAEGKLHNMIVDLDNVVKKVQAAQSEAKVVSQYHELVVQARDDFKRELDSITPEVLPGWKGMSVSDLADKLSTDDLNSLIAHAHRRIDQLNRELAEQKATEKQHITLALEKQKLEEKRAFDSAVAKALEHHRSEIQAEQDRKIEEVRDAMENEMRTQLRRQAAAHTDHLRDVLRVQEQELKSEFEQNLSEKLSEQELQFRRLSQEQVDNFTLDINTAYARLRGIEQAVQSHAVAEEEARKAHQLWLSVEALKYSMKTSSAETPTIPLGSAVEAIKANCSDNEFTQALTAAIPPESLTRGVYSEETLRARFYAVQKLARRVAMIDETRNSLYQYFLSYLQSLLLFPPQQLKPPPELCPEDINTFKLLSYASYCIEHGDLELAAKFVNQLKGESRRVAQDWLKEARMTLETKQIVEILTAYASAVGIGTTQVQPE
UniProt P49006, sequence (P49006 whole entry, looked up): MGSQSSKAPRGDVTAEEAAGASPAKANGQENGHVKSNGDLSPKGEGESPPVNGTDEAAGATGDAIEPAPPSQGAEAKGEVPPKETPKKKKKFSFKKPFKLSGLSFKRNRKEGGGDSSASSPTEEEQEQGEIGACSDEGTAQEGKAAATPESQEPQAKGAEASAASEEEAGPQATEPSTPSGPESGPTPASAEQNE
UniProt Q9BY66, sequence (Q9BY66 whole entry, looked up): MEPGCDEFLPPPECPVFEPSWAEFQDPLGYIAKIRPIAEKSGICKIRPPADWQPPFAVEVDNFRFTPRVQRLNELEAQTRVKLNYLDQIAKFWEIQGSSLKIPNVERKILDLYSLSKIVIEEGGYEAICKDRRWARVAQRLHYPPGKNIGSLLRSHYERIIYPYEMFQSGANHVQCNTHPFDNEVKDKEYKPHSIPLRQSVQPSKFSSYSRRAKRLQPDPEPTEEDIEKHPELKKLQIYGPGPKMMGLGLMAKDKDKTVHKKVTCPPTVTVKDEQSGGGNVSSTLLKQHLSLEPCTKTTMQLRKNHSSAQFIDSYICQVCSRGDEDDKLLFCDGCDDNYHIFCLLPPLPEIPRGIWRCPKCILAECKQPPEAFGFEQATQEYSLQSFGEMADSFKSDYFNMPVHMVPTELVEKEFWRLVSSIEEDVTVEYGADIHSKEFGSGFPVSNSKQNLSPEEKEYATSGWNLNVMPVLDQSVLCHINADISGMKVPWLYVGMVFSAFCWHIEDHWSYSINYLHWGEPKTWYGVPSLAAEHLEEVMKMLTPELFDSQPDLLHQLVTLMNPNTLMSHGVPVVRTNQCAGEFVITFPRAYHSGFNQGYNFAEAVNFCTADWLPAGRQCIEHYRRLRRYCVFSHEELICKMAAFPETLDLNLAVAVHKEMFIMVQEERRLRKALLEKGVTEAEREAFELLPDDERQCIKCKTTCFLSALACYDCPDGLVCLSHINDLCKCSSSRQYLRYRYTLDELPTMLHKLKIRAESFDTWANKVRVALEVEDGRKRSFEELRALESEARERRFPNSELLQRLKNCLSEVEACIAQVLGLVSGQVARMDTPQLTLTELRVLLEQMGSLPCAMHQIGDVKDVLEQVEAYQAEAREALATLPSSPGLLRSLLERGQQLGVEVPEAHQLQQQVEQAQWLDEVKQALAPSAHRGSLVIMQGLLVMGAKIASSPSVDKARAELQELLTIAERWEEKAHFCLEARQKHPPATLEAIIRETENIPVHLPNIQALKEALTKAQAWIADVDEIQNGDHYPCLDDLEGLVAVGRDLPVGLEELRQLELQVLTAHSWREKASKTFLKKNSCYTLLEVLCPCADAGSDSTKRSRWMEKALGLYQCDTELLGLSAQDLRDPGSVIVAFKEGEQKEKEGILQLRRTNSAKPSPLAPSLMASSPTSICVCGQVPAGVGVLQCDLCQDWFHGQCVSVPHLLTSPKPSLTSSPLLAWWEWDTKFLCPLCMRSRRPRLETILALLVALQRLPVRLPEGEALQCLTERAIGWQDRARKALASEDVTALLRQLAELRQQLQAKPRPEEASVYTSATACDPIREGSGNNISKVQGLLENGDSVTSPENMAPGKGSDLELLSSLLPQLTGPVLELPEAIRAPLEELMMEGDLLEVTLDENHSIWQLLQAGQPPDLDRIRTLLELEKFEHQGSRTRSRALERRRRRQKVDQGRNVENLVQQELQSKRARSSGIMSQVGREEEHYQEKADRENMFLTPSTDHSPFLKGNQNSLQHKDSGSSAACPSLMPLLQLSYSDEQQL
UniProt Q96A72, sequence (Q96A72 whole entry, looked up): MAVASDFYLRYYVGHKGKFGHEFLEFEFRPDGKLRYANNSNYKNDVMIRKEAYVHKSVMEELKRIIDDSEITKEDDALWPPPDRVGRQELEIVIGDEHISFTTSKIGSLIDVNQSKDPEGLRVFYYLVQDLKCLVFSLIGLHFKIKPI
UniProt P48449, sequence (P48449 whole entry, looked up): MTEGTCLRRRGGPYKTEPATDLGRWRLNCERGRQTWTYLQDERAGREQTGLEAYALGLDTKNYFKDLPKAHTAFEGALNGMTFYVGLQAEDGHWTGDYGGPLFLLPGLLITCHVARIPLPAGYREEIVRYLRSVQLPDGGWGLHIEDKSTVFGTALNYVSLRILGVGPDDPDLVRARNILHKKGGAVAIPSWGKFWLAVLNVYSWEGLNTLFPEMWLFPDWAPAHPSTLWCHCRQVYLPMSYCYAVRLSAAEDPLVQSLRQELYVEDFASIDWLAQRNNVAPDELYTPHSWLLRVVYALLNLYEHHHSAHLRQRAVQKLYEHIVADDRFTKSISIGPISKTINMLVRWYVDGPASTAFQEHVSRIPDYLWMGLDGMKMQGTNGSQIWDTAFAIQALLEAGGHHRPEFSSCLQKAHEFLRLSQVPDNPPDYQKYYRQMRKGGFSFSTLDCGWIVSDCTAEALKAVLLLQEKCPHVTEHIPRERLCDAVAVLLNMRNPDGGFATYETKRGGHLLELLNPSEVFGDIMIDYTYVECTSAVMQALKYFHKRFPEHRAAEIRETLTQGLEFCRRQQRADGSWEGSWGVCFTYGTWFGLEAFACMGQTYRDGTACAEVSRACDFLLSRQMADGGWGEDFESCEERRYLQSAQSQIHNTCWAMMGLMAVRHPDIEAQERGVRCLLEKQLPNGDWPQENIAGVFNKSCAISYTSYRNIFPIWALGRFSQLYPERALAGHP
UniProt Q7L2J0, sequence (Q7L2J0 whole entry, looked up): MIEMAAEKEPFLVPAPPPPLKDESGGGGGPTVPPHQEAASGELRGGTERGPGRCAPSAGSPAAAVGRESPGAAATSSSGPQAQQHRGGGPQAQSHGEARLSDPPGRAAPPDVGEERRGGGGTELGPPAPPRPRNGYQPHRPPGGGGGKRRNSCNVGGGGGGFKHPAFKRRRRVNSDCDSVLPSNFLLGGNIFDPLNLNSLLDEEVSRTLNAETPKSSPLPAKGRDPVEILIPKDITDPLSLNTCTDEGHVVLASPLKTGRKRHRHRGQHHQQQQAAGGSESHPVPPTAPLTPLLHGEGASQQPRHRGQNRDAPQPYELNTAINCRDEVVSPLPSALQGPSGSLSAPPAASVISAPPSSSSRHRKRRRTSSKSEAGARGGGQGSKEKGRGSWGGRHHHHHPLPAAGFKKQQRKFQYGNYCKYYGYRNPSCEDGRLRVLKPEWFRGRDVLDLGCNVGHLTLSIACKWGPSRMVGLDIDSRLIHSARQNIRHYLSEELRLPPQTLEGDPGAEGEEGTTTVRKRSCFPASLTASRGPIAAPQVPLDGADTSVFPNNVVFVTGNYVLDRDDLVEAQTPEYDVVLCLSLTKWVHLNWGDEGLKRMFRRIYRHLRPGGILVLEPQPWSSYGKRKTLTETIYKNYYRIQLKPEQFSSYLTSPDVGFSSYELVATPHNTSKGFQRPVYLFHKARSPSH

log2 fold change, inactive:
LUC7L2 (UniProt Q9Y383) 0.002
ILF3 isoform 7 (UniProt Q12906) -0.028
MAGOHB (UniProt Q96A72) -0.007
KDM5D isoform 3 (UniProt Q9BY66) -0.049
LIMD1 (UniProt Q9UGP4) 0.017
MED1 (UniProt Q15648) -0.018
MCL1 (UniProt Q07820) -0.017
LIMA1 isoform 4 (UniProt Q9UHB6) 0.019
LMBRD1 (UniProt Q9NUN5) 0.01
KIF13A (UniProt Q9H1H9) -0.095
MARCKSL1 (UniProt P49006) -0.087
LARP4 isoform 4 (UniProt Q71RC2) -0.027
KIF21A isoform 4 (UniProt Q7Z4S6) 0.079
LEMD3 (UniProt Q9Y2U8) -0.114
MAP3K7 (UniProt O43318) 0.085
MAPKAPK3 (UniProt Q16644) 0
MAPK14 isoform 2 (UniProt Q16539) -0.038
ITIH4 (UniProt Q14624) 0.117
MAGEA9 (UniProt P43362) -0.02
IMMT isoform 4 (UniProt Q16891) 0.018
MEPCE (UniProt Q7L2J0) 0.065
LSS (UniProt P48449) 0
